An excerpt weighted towards active compounds, which were near 9.4% of everything screened.
NPC1 promoter act: activators of NPC1 promoter; Potency, µM (top dose mostly 9.22 µM), for inactives: top-dose activation, most hits filed as activators; Huh7 NPC1 promoter luciferase reporter, 24 h; 320,000 compounds, 2.4% hits; AID 485313; note: % of control where 0% means no effect; nearly all actives have a fitted effect of over 60% in size
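Huh7 reporter cells (NPC1 promoter driving luciferase) are dosed with compound for 24 h at 37 °C, 5% CO2; luciferase detection reagent is then added and luminescence measured after 10 min at ambient temperature.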
ELG1 DNA repair: ELG1-dependent DNA repair inhibition. HEK293T ELG1-luciferase reporter, luminescence, 16 h; DNA damage induced by 5-fluorouridine. Potency, µM (titrated, usually from 46.1 µM), inactives show top-dose activity change, negative = inhibition, actives largely listed as inhibitors. 330,000 compounds, 2.3% hits; note: % is set by controls: 0 for no effect and ±100 for the full control effect; nearly all actives have a fitted effect of over 55% in size
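Overnight (16 hr) co-exposure of 2,000 cells/well to 5-fluorouridine and compound at 37 °C preceded detection. Luciferase was quantified via ONE-Glo luminescence; loss of signal denotes inhibition.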
ELG1 genotoxic: inducers of genotoxicity in HEK293T ELG1-luciferase cells. 330,000 compounds, 1.3% hits. HEK293T ELG1-luciferase reporter, luminescence, 16 h. Potency, µM (series often up to 46 µM), for the others: top-dose activity change, positive = activation, usual class: activators. AID 504466; note: % of control where 0% means no effect; nearly all actives have a fitted effect of over 60% in size
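Cells (2,000/well) expressing the ELG1-luciferase fusion are dosed by pin tool and kept 16 hr at 37 °C, 5% CO2. Signal comes from ONE-Glo luciferase reagent after 30 min at room temperature.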
SMN2 splice enh: SMN2 splice variant enhancement; HEK293 SMN2-luciferase splicing reporter, luminescence, 30-36 h; Potency, µM (series often up to 46.1 µM), for the others: at the top dose activity change, positive = activation, usual class: activators; 210,000 compounds, 2.8% hits; AID 1458; note: % of control where 0% means no effect; nearly all actives have a fitted effect of over 55% in size
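HEK293 cells carry an SMN2 […]–luciferase reporter in which exon 7 inclusion puts luciferase in frame. Cells were plated 10-12 h before compound addition, then incubated 30-36 h at 37C. ONE-Glo luminescence was read; sodium butyrate at 4.5 mM final served as control.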
Rab9 promoter act: activates the Rab9 promoter. Huh7 Rab9 promoter-luciferase reporter, luminescence, 24 h. Potency, µM (highest dose often 9.22 µM), for the others: at the highest dose activation, negative = inhibition, most hits filed as activators. 320,000 compounds, 2.8% hits. AID 485297; note: % of control where 0% means no effect; nearly all actives have a fitted effect of over 60% in size
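Huh7 reporter line, Rab9 promoter upstream of luciferase. Compound exposure 24 h at 37 °C in reduced-serum medium with 10% FBS. Read-out: luminescence.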
FLuc modulator: counter-screen for miR-21 project: firefly luciferase inhibitors or activators; P08659; purified FLuc, Km substrates, luminescence inhibition; Potency, µM (titrated, usually from 57.5 µM), for inactives: at the highest dose activity change, negative = inhibition, most hits filed as inhibitors; 360,000 compounds, 6.9% hits;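 note: plate controls were vehicle for no effect and reference inhibitor for full effect; nearly all actives have a fitted effect of over 55% in size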
Target sequence (P08659 whole entry, looked up): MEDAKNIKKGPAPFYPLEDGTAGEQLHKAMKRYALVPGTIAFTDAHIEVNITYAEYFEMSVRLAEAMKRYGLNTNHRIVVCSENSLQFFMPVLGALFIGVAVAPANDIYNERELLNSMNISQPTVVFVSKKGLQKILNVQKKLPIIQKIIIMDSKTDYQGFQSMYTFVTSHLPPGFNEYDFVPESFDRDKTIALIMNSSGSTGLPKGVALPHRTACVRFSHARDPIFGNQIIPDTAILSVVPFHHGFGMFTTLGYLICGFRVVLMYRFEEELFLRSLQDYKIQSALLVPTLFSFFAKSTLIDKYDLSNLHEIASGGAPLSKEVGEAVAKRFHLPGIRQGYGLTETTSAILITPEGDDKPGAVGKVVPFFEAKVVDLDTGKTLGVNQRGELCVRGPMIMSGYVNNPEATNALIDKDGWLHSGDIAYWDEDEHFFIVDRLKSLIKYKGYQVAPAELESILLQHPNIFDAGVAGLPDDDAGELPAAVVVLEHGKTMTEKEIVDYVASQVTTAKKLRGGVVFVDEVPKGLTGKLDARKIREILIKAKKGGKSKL
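Purified P. pyralis luciferase (10nM final) with 10uM D-luciferin and 10uM ATP (Km levels) in 50mM Tris acetate pH 7.5, 10mM Mg acetate, 0.01% Tween-20, 0.05% BSA; qHTS 6-point titration, ~60 µM downward; luminescence read.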
* hit, by the source's call; [ ] = dose if it differs, or a comment. Calls come from the whole dose curve; as a rule, active = well fitted curve in the direction sought with a large enough effect; inconclusive = small, poorly fitted or top-dose-only effect, or another doubt; inactive = no such curve, though single readings can be large; an effect the other way counts as inactive or inconclusive. Potency is the fitted concentration of half-maximal effect.

Screening CC1CCCCN1C(=O)C1CC(c2ccc(F)cc2)=NO1 (stereo not given) returned NPC1 promoter act inconclusive, ELG1 DNA repair inconclusive, ELG1 genotoxic 17.9%, Rab9 promoter act 2µM* and FLuc modulator 21.3µM*.
COc1ccc(-n2cnc3cc(NCc4cccs4)ccc32)cc1 was read as NPC1 promoter act inconclusive, ELG1 DNA repair inconclusive, ELG1 genotoxic 8.4%, SMN2 splice enh 0.5%, Rab9 promoter act 29.5% and FLuc modulator 15.1µM*.
Screening CCOc1ccccc1CNC(=O)Cn1nc(N2CCN(c3ccccc3)CC2)ccc1=O returned FLuc modulator 2.7%.
OCCNc1ncnc2nc[nH]c12 was read as SMN2 splice enh -8.0%[9.22 µM].
For COC(=O)c1cc2oc3ccccc3c2n1CC(=O)Nc1ccc(C)cc1Cl the results were SMN2 splice enh 5.4% and FLuc modulator 1.0%.
COc1cccc(CNC(=O)c2ccc(CS(=O)Cc3ccc(Cl)cc3)o2)c1 (stereo not given) was read as FLuc modulator 6.5%.
`CCCn1nc(NC(=O)c2ccccn2)c2cc3cc(C)ccc3nc21` gave NPC1 promoter act 28.5%, ELG1 DNA repair inconclusive, ELG1 genotoxic 6.1%, SMN2 splice enh inconclusive, Rab9 promoter act 14.6% and FLuc modulator 10.7µM*.
For O=C(NCC1CCCO1)c1cc(-c2ccccc2)on1 (stereo not given) the results were NPC1 promoter act 2.51µM*, ELG1 DNA repair inconclusive, ELG1 genotoxic 10.3µM*, SMN2 splice enh 35.5µM*, Rab9 promoter act 2.51µM* and FLuc modulator 15.1µM*.
Screening O=C(NCc1cccs1)C(=O)NCC1OCCCN1S(=O)(=O)c1ccccc1 (stereo not given) returned NPC1 promoter act -6.8%, ELG1 DNA repair 19.9%, ELG1 genotoxic -0.5%, SMN2 splice enh 5.62µM*, Rab9 promoter act 0.2% and FLuc modulator 5.2%.
For N=C1C(c2nc3ccccc3[nH]2)=C(O)CN1c1ccccc1 the results were NPC1 promoter act 22.8%, ELG1 DNA repair inconclusive, ELG1 genotoxic 20.6µM*, SMN2 splice enh 19.5%, Rab9 promoter act inconclusive and FLuc modulator 8.49µM*.
`O=C1C=CCC(/C=C/c2ccccc2)O1` (stereo not given) gave NPC1 promoter act -28.6%, ELG1 DNA repair 18.4µM*, ELG1 genotoxic -3.5%, SMN2 splice enh -15.5%, Rab9 promoter act -30.6% and FLuc modulator -10.7%.
For O=C(CSc1nncc2ccccc12)Nc1cccc(C(=O)O)c1 the results were NPC1 promoter act 21.6%, ELG1 DNA repair inconclusive, ELG1 genotoxic inconclusive, Rab9 promoter act 20.9% and FLuc modulator 10.7µM*.
`Cc1cc(C(=O)OCC(N)=O)c(C)n1-c1ccccc1` gave NPC1 promoter act 15.7%, ELG1 DNA repair inconclusive, ELG1 genotoxic 15.5%, SMN2 splice enh inconclusive, Rab9 promoter act 17.4% and FLuc modulator inconclusive.
Screening c1ccc(-c2noc(CCC3CCCC3)n2)cc1 returned NPC1 promoter act 14.0%, ELG1 DNA repair inconclusive, ELG1 genotoxic inconclusive, SMN2 splice enh 19.3%, Rab9 promoter act inconclusive and FLuc modulator 10.7µM*.
`CC1CCN(c2nc(-c3cccnc3)nc3scc(-c4ccccc4)c23)CC1` gave NPC1 promoter act 1.9%, ELG1 DNA repair 15.3%, ELG1 genotoxic -0.3%, SMN2 splice enh -20.4%, Rab9 promoter act 0.3% and FLuc modulator -1.2%.
Screening COc1ccc(CNCCSc2nnnn2-c2ccccc2)c(OC)c1 returned FLuc modulator -6.6%.
Cc1cccc(-n2ncc3c(NCc4ccco4)ncnc32)c1 was read as NPC1 promoter act 8.3%, ELG1 DNA repair inconclusive, ELG1 genotoxic inconclusive, SMN2 splice enh 15.8µM*, Rab9 promoter act inconclusive and FLuc modulator 12µM*.
For Cc1ccc(Cn2c(CNS(=O)(=O)c3ccc(Cl)s3)nc3cccnc32)cc1 the results were FLuc modulator -13.5%.
Cc1ccc(NC(=O)Cn2c(=O)n(CC3CCC(C(=O)NC(C)C)CC3)c(=O)c3sccc32)cc1 (stereo not given) was read as FLuc modulator -1.6%.
Screening C[C@@H](C(=O)N[C@@H](CO)Cc1ccccc1)[C@H]1C[C@]1(C)[C@H](NC(=O)OCc1ccccc1)c1ccccc1 returned SMN2 splice enh -18.0%.
O=[N+]([O-])c1cc(/C=N/O)ccc1Oc1cccc(Cl)c1 was read as NPC1 promoter act -8.1%, ELG1 DNA repair inconclusive, ELG1 genotoxic 14.1%, SMN2 splice enh -6.1%, Rab9 promoter act -11.9% and FLuc modulator -13.4%.
`CCOC(=O)CSc1nc2cc3c(cc2c(=O)n1CCCC(=O)NCCc1ccc(OC)c(OC)c1)OCO3` gave FLuc modulator 4.5%.
For COCCN=C1NN=C(c2ccc(C)c([N+](=O)[O-])c2)CS1 the results were NPC1 promoter act 2.82µM*, ELG1 DNA repair inconclusive, ELG1 genotoxic 18.3µM*, SMN2 splice enh 11.2µM*, Rab9 promoter act 4.47µM* and FLuc modulator 15.1µM*.
Screening Cc1ccc(NC(=O)CN(C)CC(=O)Nc2sc3c(c2C(N)=O)CCC3)cc1 returned NPC1 promoter act 1.4%, ELG1 DNA repair inconclusive, ELG1 genotoxic -6.4%, Rab9 promoter act -0.1% and FLuc modulator -2.8%.
`Cc1ccccc1NC(=O)CSc1nc2c(oc3ccccc32)c(=O)n1Cc1ccco1` gave SMN2 splice enh -3.0% and FLuc modulator -6.6%.
`O=[N+]([O-])c1cccc(/C=N/N=C\c2ccccc2)c1` gave NPC1 promoter act 1.6%, ELG1 DNA repair 16.1%, ELG1 genotoxic 7.7%, Rab9 promoter act -2.0% and FLuc modulator 3.38µM*.
`CC1=NN(c2nc(-c3ccc(F)cc3)cs2)C(=O)C1` gave NPC1 promoter act 0.1%, ELG1 DNA repair 11.3%, ELG1 genotoxic 1.9%, SMN2 splice enh -6.4%, Rab9 promoter act 2.1% and FLuc modulator 16.9µM*.
Screening O=[N+]([O-])c1cccc(COc2ncnc3cc([N+](=O)[O-])ccc23)c1 returned NPC1 promoter act -0.1%, ELG1 DNA repair 10.3µM*, ELG1 genotoxic -7.0%, Rab9 promoter act 1.4% and FLuc modulator -0.9%.
For Oc1ccc(/C=N/NC(=S)N2CCOCC2)cc1 the results were NPC1 promoter act 26.3%, ELG1 DNA repair 10.8%, ELG1 genotoxic 9.4%, SMN2 splice enh -45.5%, Rab9 promoter act 28.2% and FLuc modulator 7.57µM*.

Source: PubChem (National Center for Advancing Translational Sciences (NCATS))
